Results filed as inconclusive are left out. Active and inactive are the calls of the source. The calls were made as follows, unless noted: active = hit-call score of the fitted dose curve at least 0.9, where 1 is the maximum; inactive = score below 0.9.
Experiments:
[1] = biological target: Glucocorticoid receptor (Homo sapiens) (UniProt P04150); experiment: ATG_GR_TRANS: Attagene TRANS-FACTORIAL HepG2 Assay for human Glucocorticoid Receptor (GR) (AID 2282978; active = hit-call score of the fitted dose curve at least 0.9, where 1 is the maximum;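 also: activators score as hits since higher reporter transcript over DMSO is fitted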); conditions: HepG2 Attagene TRANS GR reporter, mRNA transcription
Glucocorticoid receptor (Homo sapiens), sequence (P04150 whole entry, looked up, the tested form may be a part): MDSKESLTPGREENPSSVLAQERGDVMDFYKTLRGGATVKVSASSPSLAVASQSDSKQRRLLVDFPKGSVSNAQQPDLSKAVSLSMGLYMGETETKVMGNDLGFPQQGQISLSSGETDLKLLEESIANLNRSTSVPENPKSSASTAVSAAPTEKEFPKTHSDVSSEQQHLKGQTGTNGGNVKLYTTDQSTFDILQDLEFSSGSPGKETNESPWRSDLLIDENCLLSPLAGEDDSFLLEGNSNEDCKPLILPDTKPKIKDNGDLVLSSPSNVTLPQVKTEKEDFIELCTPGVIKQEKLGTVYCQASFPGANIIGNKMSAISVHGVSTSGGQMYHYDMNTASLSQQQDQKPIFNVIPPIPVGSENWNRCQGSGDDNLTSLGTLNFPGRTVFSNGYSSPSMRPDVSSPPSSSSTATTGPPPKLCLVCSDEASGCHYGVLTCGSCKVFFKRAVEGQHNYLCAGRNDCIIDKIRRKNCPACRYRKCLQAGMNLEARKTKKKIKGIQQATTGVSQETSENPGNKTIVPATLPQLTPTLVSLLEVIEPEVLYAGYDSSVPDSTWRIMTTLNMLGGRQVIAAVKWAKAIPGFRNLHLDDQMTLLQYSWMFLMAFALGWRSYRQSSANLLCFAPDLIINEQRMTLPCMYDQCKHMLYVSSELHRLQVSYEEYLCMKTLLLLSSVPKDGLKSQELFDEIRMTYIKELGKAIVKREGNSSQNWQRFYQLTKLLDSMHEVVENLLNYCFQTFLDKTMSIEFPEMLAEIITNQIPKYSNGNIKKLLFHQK
In short: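 HepG2 cells transiently transfected with multiplexed reporter units in which chimeric NR-GAL4 proteins drive GAL4-UAS reporters; 24 h compound exposure. Reporter mRNA measured by RT-PCR, 6-FAM labelling, HpaI digestion and capillary electrophoresis; gain-of-signal fitted versus DMSO.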

[2] = biological target: Bile acid receptor (Homo sapiens) (UniProt Q96RI1); experiment: ATG_FXR_TRANS: Attagene TRANS-FACTORIAL HepG2 Assay for Farnesoid X Receptor (FXR) (AID 2282979; active = hit-call score of the fitted dose curve at least 0.9, where 1 is the maximum;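 also: hits raise reporter mRNA above DMSO so AC50 marks FXR activation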); conditions: HepG2 Attagene TRANS FXR-GAL4 reporter transcription
Bile acid receptor (Homo sapiens), sequence (Q96RI1 whole entry, looked up, the tested form may be a part): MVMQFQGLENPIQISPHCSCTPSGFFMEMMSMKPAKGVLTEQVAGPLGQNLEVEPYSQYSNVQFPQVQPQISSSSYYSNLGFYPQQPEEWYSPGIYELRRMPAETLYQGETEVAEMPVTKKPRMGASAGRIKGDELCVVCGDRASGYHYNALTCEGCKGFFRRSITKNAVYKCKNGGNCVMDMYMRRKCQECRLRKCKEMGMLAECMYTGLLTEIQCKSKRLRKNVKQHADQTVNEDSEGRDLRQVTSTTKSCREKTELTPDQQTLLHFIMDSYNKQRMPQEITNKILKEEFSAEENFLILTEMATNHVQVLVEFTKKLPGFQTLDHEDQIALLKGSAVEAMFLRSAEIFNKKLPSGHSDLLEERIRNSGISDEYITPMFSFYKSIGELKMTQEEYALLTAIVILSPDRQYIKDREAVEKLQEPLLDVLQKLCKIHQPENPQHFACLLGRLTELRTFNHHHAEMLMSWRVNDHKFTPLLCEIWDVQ
In short: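 Transient transfection of HepG2 with multiplexed GAL4-UAS reporter units; exogenous FXR-GAL4 chimera. Dose 24 h → TriZol RNA → oligo(dT) RT → PCR, 6-FAM primer extension, HpaI cut → CE. Gain vs DMSO.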

[3] = ATG_M_06_TRANS: Attagene TRANS-FACTORIAL HepG2 Assay for M06 Transcription Factor (Internal Marker) (AID 2282983; active = hit-call score of the fitted dose curve at least 0.9, where 1 is the maximum); conditions: HepG2 Attagene TRANS M06 internal marker reporter
In short: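 Background control endpoint: reporter mRNA from transiently transfected HepG2 after 24 h dosing, detected by RT-PCR with capillary electrophoresis fluorescence. Analysed for gain versus DMSO.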

[4] = ATG_M_32_TRANS: Attagene TRANS-FACTORIAL HepG2 Assay for M32 Transcription Factor (Internal Marker) (AID 2282984; active = hit-call score of the fitted dose curve at least 0.9, where 1 is the maximum;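 also: transcript level of a background control reporter unit measured by RT-PCR and capillary electrophoresis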); conditions: HepG2 Attagene TRANS M32 internal marker reporter
In short: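 After 24 h dosing of transfected HepG2 cells, total RNA was reverse-transcribed, reporter sequences PCR-amplified, 6-FAM labelled by primer extension and HpaI-digested before capillary electrophoresis. Signal increase over DMSO was fitted.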

[5] = biological target: Nuclear receptor subfamily 4 group A member 2 (Homo sapiens) (UniProt P43354); experiment: ATG_NURR1_TRANS: Attagene TRANS-FACTORIAL HepG2 Assay for human Nuclear Receptor Related Protein 1 (NURR1) (AID 2282985; active = hit-call score of the fitted dose curve at least 0.9, where 1 is the maximum); conditions: HepG2 Attagene TRANS reporter, mRNA readout
Nuclear receptor subfamily 4 group A member 2 (Homo sapiens), sequence (P43354 whole entry, looked up, the tested form may be a part): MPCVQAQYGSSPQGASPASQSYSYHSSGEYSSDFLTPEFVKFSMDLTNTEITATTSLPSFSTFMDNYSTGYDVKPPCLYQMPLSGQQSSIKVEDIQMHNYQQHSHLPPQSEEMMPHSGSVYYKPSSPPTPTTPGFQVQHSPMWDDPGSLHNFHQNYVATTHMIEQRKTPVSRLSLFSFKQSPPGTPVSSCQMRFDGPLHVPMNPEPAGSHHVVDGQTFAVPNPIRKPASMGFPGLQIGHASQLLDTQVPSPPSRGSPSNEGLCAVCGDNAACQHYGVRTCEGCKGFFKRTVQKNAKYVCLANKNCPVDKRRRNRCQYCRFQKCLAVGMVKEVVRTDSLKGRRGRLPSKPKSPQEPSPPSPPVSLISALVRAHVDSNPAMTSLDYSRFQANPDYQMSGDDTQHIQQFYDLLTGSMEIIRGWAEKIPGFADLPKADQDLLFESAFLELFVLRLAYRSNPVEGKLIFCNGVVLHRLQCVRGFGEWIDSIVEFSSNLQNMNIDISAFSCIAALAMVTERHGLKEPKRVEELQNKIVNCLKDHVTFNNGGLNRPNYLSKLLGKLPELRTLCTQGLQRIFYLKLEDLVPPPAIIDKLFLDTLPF
In short: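 Chimeric NR-Gal4 fusion activity measured in HepG2 after 24 h treatment. Reporter transcripts detected by RT-PCR and capillary electrophoresis fluorescence; positive-direction curve fitting against DMSO.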

[6] = biological target: Transcriptional activator Myb (Homo sapiens) (UniProt P10242); experiment: ATG_Myb_CIS: Attagene CIS-FACTORIAL HepG2 Assay for human Myeloblastosis (Myb) Proto-Oncogene Transcription Factor (AID 2282986); conditions: HepG2 Attagene CIS-FACTORIAL Myb reporter transcription; actives raise or lower the signal
Transcriptional activator Myb (Homo sapiens), sequence (P10242 whole entry, looked up): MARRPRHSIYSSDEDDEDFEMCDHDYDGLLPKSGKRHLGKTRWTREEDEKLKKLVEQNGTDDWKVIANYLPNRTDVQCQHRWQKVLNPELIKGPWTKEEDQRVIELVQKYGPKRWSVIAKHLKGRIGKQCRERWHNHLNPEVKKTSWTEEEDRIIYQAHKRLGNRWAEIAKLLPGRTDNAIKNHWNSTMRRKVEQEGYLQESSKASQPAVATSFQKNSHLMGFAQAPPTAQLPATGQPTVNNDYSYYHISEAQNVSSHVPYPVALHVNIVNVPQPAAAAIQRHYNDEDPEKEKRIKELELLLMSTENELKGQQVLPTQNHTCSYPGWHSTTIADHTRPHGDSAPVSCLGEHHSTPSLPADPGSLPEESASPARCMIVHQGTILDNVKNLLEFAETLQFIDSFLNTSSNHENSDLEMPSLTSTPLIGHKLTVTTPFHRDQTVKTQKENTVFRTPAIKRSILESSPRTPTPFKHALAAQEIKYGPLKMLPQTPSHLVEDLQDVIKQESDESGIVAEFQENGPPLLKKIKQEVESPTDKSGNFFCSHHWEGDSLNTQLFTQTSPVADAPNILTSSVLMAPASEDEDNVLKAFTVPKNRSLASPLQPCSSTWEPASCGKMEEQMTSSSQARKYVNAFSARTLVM
In short: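 HepG2 cells were transiently transfected with cis-regulated multiple reporter transcription units reflecting endogenous Myb activity, then exposed to compound for 24 hours. Reporter mRNA was measured by RT-PCR with capillary electrophoresis; bidirectional fitting versus DMSO baseline.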

[7] = biological target: Nuclear respiratory factor 1 (Homo sapiens) (UniProt Q16656); experiment: ATG_NRF1_CIS: Attagene CIS-FACTORIAL HepG2 Assay for human Nuclear Respiratory Factor 1 (NRF1) Orphan Gene (AID 2282987); conditions: HepG2 NRF1 cis-element reporter, Attagene multiplex; actives raise or lower the signal
Nuclear respiratory factor 1 (Homo sapiens), sequence (Q16656 whole entry, looked up): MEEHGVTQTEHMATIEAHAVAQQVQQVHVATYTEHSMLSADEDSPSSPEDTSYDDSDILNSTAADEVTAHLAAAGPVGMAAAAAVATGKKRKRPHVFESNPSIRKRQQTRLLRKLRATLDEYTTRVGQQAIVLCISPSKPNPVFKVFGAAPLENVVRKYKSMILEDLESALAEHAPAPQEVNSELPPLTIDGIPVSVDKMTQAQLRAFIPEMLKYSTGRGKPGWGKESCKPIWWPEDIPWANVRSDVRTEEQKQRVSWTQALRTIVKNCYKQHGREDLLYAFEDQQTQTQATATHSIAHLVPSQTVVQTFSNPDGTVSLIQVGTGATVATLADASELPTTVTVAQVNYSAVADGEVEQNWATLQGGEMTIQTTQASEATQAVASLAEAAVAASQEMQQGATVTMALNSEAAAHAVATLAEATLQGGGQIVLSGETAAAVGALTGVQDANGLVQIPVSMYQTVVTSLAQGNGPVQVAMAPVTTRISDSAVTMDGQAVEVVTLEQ
In short: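 HepG2 cells transiently transfected with multiple reporter transcription units under cis-regulatory promoter control, so endogenous transcription-factor activity is read. After 24 h compound exposure, reporter mRNA quantified by RT-PCR, fluorescent labelling, HpaI digestion and capillary electrophoresis; bidirectional fitting versus DMSO.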

[8] = ATG_NFI_CIS: Attagene CIS-FACTORIAL HepG2 Assay for human Nuclear Factor I (NFI) (AID 2282989); conditions: HepG2 cis-regulatory reporter, NFI response element transcription; actives raise or lower the signal
In short: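 After transient transfection of HepG2 with cis-promoter reporter constructs and 24 h dosing, RNA is reverse-transcribed, amplified, 6-FAM end-labelled and HpaI-digested before capillary analysis. Bidirectional curve fitting against DMSO.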

[9] = biological target: Myc proto-oncogene protein (Homo sapiens) (UniProt P01106); experiment: ATG_Myc_CIS: Attagene CIS-FACTORIAL HepG2 Assay for human Myelocytomatosis (Myc) Proto-Oncogene Transcription Factor (AID 2282990); conditions: HepG2, Attagene cis-reporter transcription factor activity; actives raise or lower the signal
Myc proto-oncogene protein (Homo sapiens), sequence (P01106 whole entry, looked up): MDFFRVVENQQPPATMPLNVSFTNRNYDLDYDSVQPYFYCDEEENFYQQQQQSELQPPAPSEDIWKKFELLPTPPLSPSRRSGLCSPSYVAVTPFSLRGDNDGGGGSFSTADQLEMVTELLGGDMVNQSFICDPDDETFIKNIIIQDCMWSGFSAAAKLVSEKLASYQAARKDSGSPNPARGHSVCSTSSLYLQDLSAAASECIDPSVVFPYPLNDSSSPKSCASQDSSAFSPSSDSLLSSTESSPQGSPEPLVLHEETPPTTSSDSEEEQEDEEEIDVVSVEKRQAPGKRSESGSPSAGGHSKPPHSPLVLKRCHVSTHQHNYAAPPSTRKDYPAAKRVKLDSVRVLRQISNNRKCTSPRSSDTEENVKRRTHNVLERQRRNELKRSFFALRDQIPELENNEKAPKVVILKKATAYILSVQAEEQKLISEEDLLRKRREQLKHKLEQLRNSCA
In short: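 HepG2 cells transiently transfected with multiple cis-promoter-driven reporter transcription units, so endogenous TF activity is read. After 24 h compound exposure, reporter mRNA was quantified by RT-PCR, 6-FAM labelling, HpaI digestion and capillary electrophoresis; bidirectional fit versus DMSO.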

[10] = ATG_NF_kB_CIS: Attagene CIS-FACTORIAL HepG2 Assay for human Nuclear Factor Kappa B (NF-kB) (AID 2282991); conditions: HepG2 Attagene cis-factorial NF-kB reporter mRNA; actives raise or lower the signal
In short: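 HepG2 cells transiently transfected with multiplexed cis-element reporter units measuring endogenous transcription factor activity; reporter mRNA read 24 h after dosing by RT-PCR, fluorescent labelling, HpaI digestion and capillary electrophoresis. Bidirectional fit against DMSO baseline.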

[11] = ATG_NRF2_ARE_CIS: Attagene CIS-FACTORIAL HepG2 Assay for human Nuclear Factor Erythroid 2 Related Factor 2 (NFR2) response to Antioxidant Response Elements (ARE) (AID 2282992); conditions: HepG2 Attagene ARE/NRF2 reporter, transcription factor activity; actives raise or lower the signal
In short: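 Using transiently transfected HepG2 cells exposed for 24 h, reporter mRNA levels were determined by RT-PCR with fluorescent primer extension and capillary electrophoresis, analysed for gain or loss of signal against DMSO.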

[12] = ATG_Oct_MLP_CIS: Attagene CIS-FACTORIAL HepG2 Assay for human Octamer-Binding Transcription Factor (Oct) (AID 2282993); conditions: HepG2 Attagene cis-factorial Oct reporter, mRNA; actives raise or lower the signal
In short: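 Cells of the HepG2 line express promoter-controlled reporter sequences whose mRNA levels, after 24 h treatment, are measured by RT-PCR and capillary electrophoresis. Increases and decreases are scored relative to DMSO.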

[13] = biological target: Cellular tumor antigen p53 (Homo sapiens) (UniProt P04637); experiment: ATG_p53_CIS: Attagene CIS-FACTORIAL HepG2 Assay for human p53 Transcription Factor (AID 2282994); conditions: HepG2 p53 cis-element reporter, Attagene mRNA; actives raise or lower the signal
Cellular tumor antigen p53 (Homo sapiens), sequence (P04637 whole entry, looked up, the tested form may be a part): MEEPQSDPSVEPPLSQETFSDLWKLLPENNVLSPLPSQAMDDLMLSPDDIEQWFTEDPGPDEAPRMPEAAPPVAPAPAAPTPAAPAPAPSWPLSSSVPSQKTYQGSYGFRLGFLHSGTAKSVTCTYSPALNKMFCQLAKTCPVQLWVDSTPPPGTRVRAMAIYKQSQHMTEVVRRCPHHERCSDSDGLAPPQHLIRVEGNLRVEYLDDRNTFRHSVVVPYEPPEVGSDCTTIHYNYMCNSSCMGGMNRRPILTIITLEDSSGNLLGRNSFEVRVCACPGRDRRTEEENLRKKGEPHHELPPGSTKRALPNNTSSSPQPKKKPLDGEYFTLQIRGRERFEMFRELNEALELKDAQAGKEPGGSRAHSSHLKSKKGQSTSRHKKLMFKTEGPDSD
In short: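 In HepG2 cells, reporter transcription units under cis-regulatory promoters were transiently introduced. Following 24 h treatment, RNA was processed to labelled, digested cDNA fragments read by capillary electrophoresis; fitting was bidirectional versus DMSO.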

[14] = BSK_3C_TissueFactor: BioMAP Diversity Plus: 3C Assay for Tissue Factor Biomarker Activity (AID 2282997); conditions: BioMAP 3C HUVEC, tissue factor biomarker readout; actives raise or lower the signal
In short: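 After a 24 h chemical exposure of primary human umbilical vein endothelial cells, Tissue Factor levels were quantified by ELISA.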

[15] = BSK_3C_uPAR: BioMAP Diversity Plus: 3C Assay for Urokinase-type plasminogen activator receptor (uPAR) Biomarker Activity (AID 2282998); conditions: BioMAP 3C HUVEC, uPAR biomarker ELISA; actives raise or lower the signal
In short: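 Endothelial primary cells of human umbilical vein origin received test chemical; 24 h later uPAR was assayed by ELISA. Fitting was bidirectional, DMSO as negative control.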

[16] = BSK_3C_VCAM1: BioMAP Diversity Plus: 3C Assay for Vascular cell adhesion molecule 1 (VCAM1) Biomarker Activity (AID 2282999); conditions: BioMAP 3C HUVEC, VCAM1 ELISA, cytokine-stimulated; actives raise or lower the signal
In short: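 Vascular primary endothelium (human umbilical vein) was exposed to chemicals and assayed 24 h later. VCAM-1 levels came from ELISA, with DMSO serving as baseline for bidirectional fitting.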

[17] = biological target: Hepatocyte nuclear factor 4-alpha (Homo sapiens) (UniProt P41235); experiment: ATG_HNF4a_TRANS: Attagene TRANS-FACTORIAL HepG2 Assay for human Hepatocyte Nuclear Factor 4 alpha (HNF4a) (AID 2282982; active = hit-call score of the fitted dose curve at least 0.9, where 1 is the maximum); conditions: HepG2 HNF4a transactivation reporter, mRNA readout
Hepatocyte nuclear factor 4-alpha (Homo sapiens), sequence (P41235 whole entry, looked up, the tested form may be a part): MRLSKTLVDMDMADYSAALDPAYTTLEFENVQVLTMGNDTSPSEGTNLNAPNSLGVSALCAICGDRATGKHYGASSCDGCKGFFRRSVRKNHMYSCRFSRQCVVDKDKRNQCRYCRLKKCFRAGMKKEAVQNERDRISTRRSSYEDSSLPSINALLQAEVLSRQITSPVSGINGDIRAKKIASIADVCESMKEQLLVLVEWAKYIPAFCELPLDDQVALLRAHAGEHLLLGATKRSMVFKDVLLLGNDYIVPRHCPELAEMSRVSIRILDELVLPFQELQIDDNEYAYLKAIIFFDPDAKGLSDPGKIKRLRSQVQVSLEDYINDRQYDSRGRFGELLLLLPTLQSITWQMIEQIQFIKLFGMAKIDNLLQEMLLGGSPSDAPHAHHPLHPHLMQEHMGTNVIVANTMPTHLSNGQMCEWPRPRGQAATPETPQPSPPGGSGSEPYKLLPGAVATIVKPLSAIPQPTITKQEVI
In short: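 In this trans-factorial format, a chimeric HNF4a-GAL4 fusion drives a GAL4-UAS reporter in transfected HepG2 liver cells. After 24 h treatment, reporter mRNA induction is measured by RT-PCR with capillary electrophoresis, relative to DMSO.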

[18] = biological target: Oxysterols receptor LXR-beta (Homo sapiens) (UniProt P55055); experiment: ATG_LXRb_TRANS: Attagene TRANS-FACTORIAL HepG2 Assay for human Liver X Receptor beta (LXRb) (AID 2282981; active = hit-call score of the fitted dose curve at least 0.9, where 1 is the maximum); conditions: HepG2 Attagene TRANS GAL4-LXRb reporter, mRNA
Oxysterols receptor LXR-beta (Homo sapiens), sequence (P55055 whole entry, looked up, the tested form may be a part): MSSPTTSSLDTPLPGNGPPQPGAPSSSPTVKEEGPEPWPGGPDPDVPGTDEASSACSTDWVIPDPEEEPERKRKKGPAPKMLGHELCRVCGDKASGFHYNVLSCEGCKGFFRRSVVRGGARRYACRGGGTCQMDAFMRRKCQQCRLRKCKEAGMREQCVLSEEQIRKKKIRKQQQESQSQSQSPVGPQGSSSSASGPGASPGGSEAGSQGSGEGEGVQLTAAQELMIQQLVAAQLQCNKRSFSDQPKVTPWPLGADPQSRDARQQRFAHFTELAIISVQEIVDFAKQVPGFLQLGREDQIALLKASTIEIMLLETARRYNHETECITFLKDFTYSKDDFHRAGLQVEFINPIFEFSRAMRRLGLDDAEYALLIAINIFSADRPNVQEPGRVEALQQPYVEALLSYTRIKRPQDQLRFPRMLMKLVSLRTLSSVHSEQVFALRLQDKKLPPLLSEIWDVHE
In short: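 Measures induction of a Gal4-driven reporter transcript in HepG2 cells expressing an exogenous LXRb-Gal4 fusion. Cells are exposed to compound for 24 h before RNA isolation and RT-PCR with capillary electrophoresis detection.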

[19] = biological target: Oxysterols receptor LXR-alpha (Homo sapiens) (UniProt Q13133); experiment: ATG_LXRa_TRANS: Attagene TRANS-FACTORIAL HepG2 Assay for human Liver X Receptor alpha (LXRa) (AID 2282980; active = hit-call score of the fitted dose curve at least 0.9, where 1 is the maximum); conditions: HepG2 Attagene TRANS reporter, LXRa transactivation
In short: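 Transfect HepG2 with GAL4-UAS multiplex reporter constructs (TRANS format, chimeric receptor-GAL4); treat 24 h; extract RNA, reverse-transcribe, PCR-amplify, FAM-label, HpaI-digest; resolve fragments by capillary electrophoresis. Upward response vs DMSO.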

Measured: AC50

OCC(F)(F)OC(F)(F)C(F)(F)OC(F)(F)CO
not listed: [17] | [18] | [19]
inactive: all other assays above

CCN(CC)C1CCCCC1
not listed: [2] | [5] | [14] | [15] | [16] | [18] | [19]
inactive: all other assays above

C=CC(=O)OCC(CC)(COC(=O)C=C)COC(=O)C=C
active: [10] 5.65 µM | [11] 1.65 µM | [12] 25.5 µM | [14] 1.5 µM | [16] 2.55 µM
not listed: [2] | [4] | [15] | [18] | [19]
inactive: all other assays above

COP(=O)(O)OC
active: [15] 62 nM
not listed: [4] | [11] | [17] | [18] | [19]
inactive: all other assays above

CCOP(=O)(O)C(N)=O
inactive: [2] | [18] | [3] | [4] | [6] | [7] | [8] | [9] | [11] | [12]

C/C(=N\NC(=O)Nc1cc(F)cc(F)c1)c1ncccc1C(=O)O
not listed: [1] | [14] | [15] | [16] | [18]
inactive: all other assays above

CCOP(=S)(OCC)SCSc1ccc(Cl)cc1
active: [11] 29.6 µM | [14] 0.0123 µM
not listed: [1] | [3] | [13] | [15] | [19]
inactive: all other assays above

O=C(O)C=CC(F)(C(F)(F)F)C(F)(F)F
not listed: [1] | [2] | [5] | [19]
inactive: all other assays above

OCC1CO1 (stereo not drawn)
not listed: [1] | [2] | [5] | [10] | [15]
inactive: all other assays above

From PubChem BioAssay (EPA / NIEHS)
